High-throughput results from PubChem BioAssay.
HT1080 IDH1KD tx: toxicity to HT-1080 IDH1 knockdown cells (counter line) | 360,000 compounds, 2% hits | Potency, µM (titrated, usually from 46.1 µM), usual class: cytotoxic | HT-1080 IDH1 knockdown viability, ATP luminescence, 48 h | AID 686971
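Viability of IDH1-knockdown HT-1080 fibrosarcoma cells was assessed by CellTiter-Glo after 48 h at 37 °C with titrated compound; concentration-effect curves were classified by fit quality and response size.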
MCF10A rerep: induces DNA re-replication in MCF 10a normal breast cells; MCF 10A DNA re-replication, Hoechst nuclear intensity, 48 h; Potency, µM (series often up to 46.1 µM), usual class: activators; 350,000 compounds, 2.9% hits; AID 624296; note: nearly all actives have a fitted effect of over 50% in size
KB-V1 MDR tox: KB-V1 MDR subline cytotoxicity; KB-V1 MDR cells viability, CellTiter-Glo, 72 h; Potency, µM (highest dose often 46.1 µM), hits mostly cytotoxic; 400,000 compounds, 3.4% hits; AID 1347076; note: nearly all actives have a fitted effect of over 60% in size
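Readout: CellTiter-Glo luminescence, 10 min after addition. Cells: KB-V1 MDR subline, 72 h at 37 degrees C with compound. Analysis: corrected, normalized data fitted to concentration-effect curves.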
SW480 rerep: DNA re-replication induction in SW480 cells; SW480 DNA re-replication, Hoechst DNA content imaging, 48 h; Potency, µM (highest dose often 46.1 µM), actives largely listed as activators; 340,000 compounds, 1.8% hits; AID 624297; note: nearly all actives have a fitted effect of over 55% in size
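250 cells/well; 23 nL cpd via pin tool; 48 hr, 37 C, 5% CO2; Hoechst 40 min; imager read of total nuclear intensity, ex 405/em 500-530 nm.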
KB-3-1 cytotox: kills parental KB-3-1 adenocarcinoma cells. KB-3-1 viability, CellTiter-Glo ATP luminescence, 72 h. Potency, µM (top dose mostly 46.1 µM), actives largely listed as cytotoxic. 400,000 compounds, 1.4% hits. AID 1347075; note: nearly all actives have a fitted effect of over 60% in size
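Here the drug-naive KB-3-1 line serves as comparator for MDR sub-line selectivity; cells received compound titrations, 72 h at 37 °C, then CellTiter-Glo readout.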
HT1080NT lethal: kills 2HG-producing HT-1080-NT fibrosarcoma cells | Potency, µM (series often up to 46.1 µM), most hits filed as cytotoxic | AID 686970 | 360,000 compounds, 1.6% hits | HT-1080-NT fibrosarcoma viability, CellTiter-Glo ATP luminescence, 48 h;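 note: NT is the 2HG producing partner of a matched IDH1 knockdown line; nearly all actives have a fitted effect of over 55% in size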
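Viability by CellTiter-Glo luminescence after 48 h compound exposure at 37C of HT-1080-NT cells (750/well, RPMI, 5% FBS). % activity scaled between DMSO wells and medium-only wells, then curve-fitted and categorized by curve class.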
Hits are given with their value; – = inactive; ? = inconclusive; · = no result shown; [ ] = remark or other dose. This is a sample that favours compounds with a hit; in the whole collection about 7.9% have one here. Calls come from the whole dose curve; as a rule, active = well fitted curve in the direction sought with a large enough effect; inconclusive = small, poorly fitted or top-dose-only effect, or another doubt; inactive = no such curve, though single readings can be large; an effect the other way counts as inactive or inconclusive.

SMILES | HT1080 IDH1KD tx | MCF10A rerep | KB-V1 MDR tox | SW480 rerep | KB-3-1 cytotox | HT1080NT lethal
O=C(NC(c1ccccc1)c1c(O)ccc2ccccc12)c1ccccc1Cl (stereo not given) | 11.2µM | 23.1µM | 20.6µM | ? | ? | 17.8µM
CCOC(=O)N1CCN(c2c(F)cc3[nH]c(=S)[nH]c3c2Br)CC1 | ? | 8.2µM | 8.2µM | ? | ? | 16µM
COc1nc(N)c(C#N)c(-c2ccc(N(C)CCC#N)cc2)c1C#N | – | 18µM | ? | – | – | –
Clc1ccc(/C=C/c2ccnc3ccccc23)cc1 | · | · | – | · | – | ·
O=C(NC1CCCCC1)C(c1cccc2ccccc12)n1c(=O)c(-c2cc3ccccc3[nH]2)nc2ccccc21 (stereo not given) | 18µM | · | – | · | – | 21µM
COC(=O)CNC(=O)Cn1cnc2sc(C)c(S(=O)(=O)N3CCC(C)CC3)c2c1=O | – | – | – | – | – | –
O=C(c1cc(NC(=O)C23CC4CC(CC(C4)C2)C3)cc(NC(=O)C23CC4CC(CC(C4)C2)C3)c1)N1CCCCC1 | – | – | ? | 13µM | ? | –
COc1ccc(CNC(=O)c2sc3nc4n(c(=O)c3c2C)CCC4)cc1 | · | · | – | · | – | ·
COc1ccc(N=C2C(=O)Nc3ccccc32)cc1 | – | – | – | ? | – | ?
COc1ccccc1NC(=O)Nc1nc(C(N)C2CCCCC2)cs1 (stereo not given) | ? | · | – | · | – | 16µM
CCN(CC)C(=O)c1sc2nc(-c3cccs3)cc(-c3ccc(Cl)cc3)c2c1N | – | ? | – | 13µM | – | –
COc1cc2c(cc1CNC[C@H]1O[C@@H](n3cc(C)c(=O)[nH]c3=O)C[C@@H]1O)OCO2 | – | · | – | · | – | ?
N#C/C(C(N)=O)=C1/SC(Cc2ccc(F)cc2)C(=O)N1c1ccccc1 (stereo not given) | – | – | – | – | – | –
COc1cc(NC(=O)c2ccccn2)cc(OC)c1OC | – | – | – | – | – | –
CCCNC(=O)c1c(N)n(-c2ccc3c(c2)OCO3)c2nc3ccccc3nc12 | – | – | – | ? | ? | –
Cc1ccc(-c2nnc(CSc3nnc(COc4ccccc4)n3-c3ccc(C)cc3)o2)cc1 | – | 23µM | ? | ? | – | –
CCN1CCN(C(=O)c2cnn3c(C(F)F)cc(-c4ccc(C)cc4)nc23)CC1 | – | – | – | – | – | –
COc1ccc(CC(=O)NC2CCCc3ccccc32)cc1 (stereo not given) | – | – | ? | – | – | –
CCOC(=O)c1cc(S(=O)(=O)N2CCN(Cc3ccccc3)CC2)cn1C | – | – | – | – | – | –
CCS(=O)(=O)c1ccc(O)c(NC(=O)COc2ccc(OC)cc2)c1 | ? | – | – | – | – | –
COc1ccc(C2c3c(ncn(Cc4ccco4)c3=N)Oc3ccc4ccccc4c32)cc1 (stereo not given) | ? | ? | ? | ? | ? | 21µM
Cc1cc(NC(=O)c2ccc([N+](=O)[O-])o2)ccc1NC(=O)c1ccco1 | 5.8µM | ? | ? | 2.3µM | 5.2µM | 5.2µM
Nc1nc2nc(-c3cccs3)cc(C(F)(F)F)n2n1 | – | 21µM | – | ? | – | –
COCCN1C(=O)N[C@@H](CCc2ccccc2)[C@H](C(=O)OC)[C@H]1C | – | – | – | –[9.22 µM] | – | –
CN(C)CCCNC(=S)Nc1ccc(-c2ccccc2)cc1 | ? | – | – | – | – | 20.6µM
SMILES | HT1080 IDH1KD tx | MCF10A rerep | KB-V1 MDR tox | SW480 rerep | KB-3-1 cytotox | HT1080NT lethal
CC1C/C(=C/c2cccs2)C(=O)/C(=C/c2cccs2)C1 (stereo not given) | – | – | ? | ? | – | –
CCc1cc(=O)oc2cc(O[C@@H]3O[C@H](CO)[C@@H](O)[C@H](O)[C@H]3O)c(Cl)cc12 | – | – | – | 18.4µM | – | –
CC(C)C(N)c1csc(Nc2ccc(C(=O)N(C)Cc3ccccc3)cn2)n1 (stereo not given) | 15µM | · | – | · | – | 15µM
CCOC(=O)c1c(CC(C)C)csc1NC=O | – | ? | 4.6µM | – | 16µM | –
Oc1ccc2ccccc2c1-c1sc(Nc2ccccc2)n[n+]1-c1ccc(F)cc1 | – | – | – | – | – | –
CC1(C)N=C(SCC(=O)Nc2ccc(Cl)cc2)C(c2ccc(Cl)cc2)=N1 | – | 18µM | ? | ? | ? | –
O=C(NC(c1ccccc1)c1ccsc1)C1CCN(Cc2ccc(Cl)c(Cl)c2)CC1 (stereo not given) | – | · | – | · | – | –
O=C(CCl)N(c1ccccc1)C1CCS(=O)(=O)C1 (stereo not given) | 18.4µM | ? | ? | 16.4µM | – | ?
OCCC1CN(C2CSCCSC2)CCN1Cc1ccccc1 (stereo not given) | – | – | – | – | – | –
CCCS(=O)(=O)NC(=O)C1(C)CCCN(C(=O)c2ccc(F)c(Cl)c2)C1 (stereo not given) | – | · | – | · | – | –
O=[N+]([O-])c1ccc(CSc2nnc(Cc3ccccc3)n2-c2ccc(F)cc2)cc1 | – | – | ? | · | – | –
COc1cc(C=NN2CCCCC2)cc(OC)c1OC | – | · | – | · | – | –
CCN(CC)c1ccc(S(=O)(=O)Nc2cc(Cl)ccc2Cl)cc1NC(=S)NC(=O)C1CCCC1 | ? | 12µM | – | – | – | ?
Cc1ccc(C)c(N2CCN(C(=O)CC3Sc4ccccc4NC3=O)CC2)c1 (stereo not given) | ? | ? | 16µM | – | ? | ?
COc1cccc(/C=N/Nc2cc(N3CCOCC3)ncn2)c1O | 5.8µM | ? | – | ? | 10µM | ?
O=C1[C@@H]2[C@H]3CC[C@H](C3)[C@@H]2C(=O)N1O | – | 1.2µM | – | ? | – | –
Cc1c(NC(=O)CN(c2ccccc2)S(=O)(=O)c2ccc(F)cc2)c(=O)n(-c2ccccc2)n1C | – | – | · | – | · | –
CN1C2=CC=CC=CC2=[N+](C)C12C=CC(=[N+]([O-])[O-])C=C2[N+](=O)[O-] (stereo not given) | – | – | ? | – | – | –
CN(CC(=O)Nc1ccc(F)cc1)C(=O)COC(=O)C1=COCCO1 | – | – | – | – | – | –
Cc1ccc(C(=O)N/C(=C\c2ccc(-c3ccc(Cl)cc3)o2)C(=O)NCCCN(C)C)cc1 | 13µM | ? | – | 18µM | ? | 29µM
CC1CC(C)CN(C(=O)c2ccc(CSc3nc4ccncc4[nH]3)cc2)C1 (stereo not given) | – | – | – | – | ? | –
COc1ncnc2c1ncn2CCCNCc1ccco1 | – | · | – | · | – | –
COCCc1ccc(OC2(C)CCN(Cc3cccc(OC)c3OC)C2)cc1 (stereo not given) | – | · | – | · | – | –
CCOc1ccc(NC(=O)N2CCC(c3ccc(C)cc3)C2)cc1 (stereo not given) | – | – | 21µM | – | – | –
O=C(OC(C(=O)Nc1cc(Cl)cc(Cl)c1)c1ccccc1)C1=COCCO1 (stereo not given) | – | – | ? | – | – | –
CC(C)(C)c1ccc(C(=O)C2CCCN(C(=O)C3CCOCC3)C2)cc1 (stereo not given) | – | ? | ? | – | – | –
COc1ccc(C(NC(=O)C2CCN(Cc3ccc(Oc4ccccc4)cc3)CC2)c2ccccc2C)cn1 (stereo not given) | ? | · | – | · | – | 16.4µM
C=CCOC(=O)C1=C(C)OC(N)=C(C#N)C1c1ccc(OC)c(CSc2ccccn2)c1 (stereo not given) | – | – | ? | – | – | –
